Results as given in a collection of fitness landscapes (doi:10.1126/science.1257360).
In all, about 140,000 sequences were measured (“enrichment ratio after two sorts for PhoP signalling”: median about 0, highest 2% from about 11 on). Shown is part of a subset that was picked to be rich in the highest values.

B1: PhoQ; a variant is named by its letters at X, in order, P23837 (parent)
chain: MKKLLRLFFPLSLRVRFLLATAAVVLVLSLAYGMVALIGYSVSFDKTTFRLLRGESNLFYTLAKWENNKLHVELPENIDKQSPTMTLIYDENGQLLWAQRDVPWLMKMIQPDWLKSNGFHEIEADVNDTSLLLSGDHSIQQQLQEVREDDDDAEMTHSVAVNVYPATSRMPKLTIVVVDTIPVELKSSYMVWSWFIYVLSANLLLVIPLLWVAAWWSLRPIEALAKEVRELEEHNRELLNPATTRELTSLVRNLNRLLKSERERYDKYRTTLTDLTHSLKTPLXXLQXXLRSLRSEKMSVSDAEPVMLEQISRISQQIGYYLHRASMRGGTLLSRELHPVAPLLDNLTSALNKVYQRKGVNISLDISPEISFVGEQNDFVEVMGNVLDNACKYCLEFVEISARQTDEHLYIVVEDDGPGIPLSKREVIFDRGQRVDTLRPGQGVGLAVAREITEQYEGKIVAGESMLGGARMEVIFGRQHSAPKDE

Variants of: B1
Assay: enrichment ratio after two sorts for PhoP signalling (ratio (wild type AVST 3.29)); higher = more functional
Conditions: with PhoP (E. coli)

Point of comparison: GSCQ, enrichment ratio 8.75. Against it:
- QIAI — lower, 2.26
- SIKG — lower, ≤ 0.25
- LGAF — lower, ≤ 0.25
- VRDP — lower, ≤ 0.25
- HMSS — lower, ≤ 0.25
- PMDA — lower, ≤ 0.25
- SGWG — lower, ≤ 0.25
- SGDG — lower, ≤ 0.25
- SGTG — higher, 15.9
- SGTA — lower, 7.55
- SGTI — higher, 16.7
- SGTS — lower, 7.16
- AGFW — lower, ≤ 0.25
- VWNV — lower, ≤ 0.25
- GLKA — lower, ≤ 0.25
- ENWV — lower, ≤ 0.25
- NKIG — lower, ≤ 0.25
- PDHR — lower, ≤ 0.25
- KAML — lower, ≤ 0.25
- NAML — lower, ≤ 0.25
- HYML — lower, ≤ 0.25
- HRML — lower, ≤ 0.25
- HTML — higher, 11.7
- TAML — higher, 25.8
- DPPS — lower, ≤ 0.25
- MECY — lower, 4.09
- SRCY — lower, ≤ 0.25
- IQCY — lower, ≤ 0.25
- TQCY — higher, 15.8
- SQCY — higher, 12.2
- RNCY — lower, ≤ 0.25
- QECY — lower, ≤ 0.25
- KYCY — lower, ≤ 0.25
- DWCY — lower, ≤ 0.25
- TECY — higher, 16.2
- SNCY — lower, 7.63
- SECY — higher, 13.7
- GDAQ — lower, ≤ 0.25
- TRTV — higher, 9.35
- SEWD — lower, ≤ 0.25
- KVEG — lower, ≤ 0.25
- LQIG — lower, ≤ 0.25
- YTTT — lower, ≤ 0.25
- SRTT — lower, ≤ 0.25
- TTTT — higher, 12.1
- SETT — higher, 12.6
- MKTT — lower, ≤ 0.25
- TQTT — higher, 23.1
- EQTT — lower, ≤ 0.25
- LTTT — lower, ≤ 0.25
- TKTT — higher, 11.6
- KYTT — lower, ≤ 0.25
- FQTT — lower, ≤ 0.25
- AKTT — lower, 3.25
- YAIP — lower, ≤ 0.25
- IDRF — lower, ≤ 0.25
- ATER — lower, ≤ 0.25
- NGCY — lower, ≤ 0.25
- PIGE — lower, ≤ 0.25
- SMQQ — lower, ≤ 0.25
- IGVV — lower, ≤ 0.25
- ISAV — lower, 0.486
- ADQP — lower, ≤ 0.25
- APWD — lower, ≤ 0.25
- PTFA — lower, ≤ 0.25
- KRKW — lower, ≤ 0.25
- MIGL — lower, 1.45
- KSTT — lower, ≤ 0.25
- SCTT — higher, 11.4
- SQTT — higher, 11.4
- VCTT — lower, ≤ 0.25
- TSTT — higher, 15.1
- FCTT — lower, ≤ 0.25
- KCTT — lower, ≤ 0.25
- SITT — lower, 6.9
- SPTT — lower, ≤ 0.25
- MMTT — lower, ≤ 0.25
- LCTT — lower, ≤ 0.25
- ICTT — higher, 11.9
- GPRY — lower, ≤ 0.25
- TYWS — lower, ≤ 0.25
- LGDG — lower, 0.39
- IKPA — lower, ≤ 0.25
